For part of these data: Measured potencies and affinities stand elsewhere.
Columns and labels:
Set-up in all cases: scale not given: direction of the effect not stated beside the values
[1] = molecular target: Protein translocase subunit SecA (Escherichia coli (strain K12)) (UniProt P10408); assay: Assay to Identify E. coli SecA ATPase Inhibitors; type: functional; details: 30 µM
[2] = molecular target: T1, Ubiquitin-activating enzyme e1, putative (Leishmania donovani (strain BPK282A1)) (UniProt E9BSI1); assay: Leishmania donovani Ubiquitin Activating Enzyme (LdE1); type: functional; details: 30 µM
T1 sequence (whole entry): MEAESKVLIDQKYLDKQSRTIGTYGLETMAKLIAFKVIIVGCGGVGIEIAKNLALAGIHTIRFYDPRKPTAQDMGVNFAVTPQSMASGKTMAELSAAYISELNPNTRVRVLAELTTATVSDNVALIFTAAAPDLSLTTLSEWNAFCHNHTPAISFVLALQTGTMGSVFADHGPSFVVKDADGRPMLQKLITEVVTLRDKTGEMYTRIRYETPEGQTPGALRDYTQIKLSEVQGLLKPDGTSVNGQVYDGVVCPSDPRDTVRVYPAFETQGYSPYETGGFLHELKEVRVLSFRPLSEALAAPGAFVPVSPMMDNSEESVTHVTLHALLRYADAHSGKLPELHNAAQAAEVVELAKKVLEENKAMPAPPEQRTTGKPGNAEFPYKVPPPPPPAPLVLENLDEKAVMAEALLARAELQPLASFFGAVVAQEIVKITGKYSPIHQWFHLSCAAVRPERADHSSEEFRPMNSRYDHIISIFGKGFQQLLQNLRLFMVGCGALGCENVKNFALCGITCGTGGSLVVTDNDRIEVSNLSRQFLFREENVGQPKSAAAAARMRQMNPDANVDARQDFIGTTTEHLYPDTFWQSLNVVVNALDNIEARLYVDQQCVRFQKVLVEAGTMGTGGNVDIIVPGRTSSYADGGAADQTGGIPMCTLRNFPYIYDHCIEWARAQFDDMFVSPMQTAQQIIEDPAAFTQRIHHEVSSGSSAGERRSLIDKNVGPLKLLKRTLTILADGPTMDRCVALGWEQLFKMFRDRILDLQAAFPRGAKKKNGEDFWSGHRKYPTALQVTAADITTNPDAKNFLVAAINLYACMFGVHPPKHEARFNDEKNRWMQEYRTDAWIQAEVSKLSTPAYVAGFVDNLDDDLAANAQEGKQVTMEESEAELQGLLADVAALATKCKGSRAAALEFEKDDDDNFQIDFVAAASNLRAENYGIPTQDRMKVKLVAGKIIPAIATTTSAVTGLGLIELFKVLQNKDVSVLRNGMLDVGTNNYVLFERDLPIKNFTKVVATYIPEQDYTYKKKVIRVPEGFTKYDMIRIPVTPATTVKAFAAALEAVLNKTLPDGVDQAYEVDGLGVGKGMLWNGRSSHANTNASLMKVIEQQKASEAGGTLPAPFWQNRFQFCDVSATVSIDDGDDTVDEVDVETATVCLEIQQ

[3] = molecular target: T2, Aspartate--tRNA(Asp/Asn) ligase (Mycobacterium tuberculosis (strain ATCC 25618 / H37Rv)) (UniProt P9WFW3); assay: Assay for Asp RNA synthetase-1 from Mycobacterium tuberculosis; type: functional; details: 30 µM; further: in the data most compounds retested in dose-response had high values
T2 sequence (whole entry): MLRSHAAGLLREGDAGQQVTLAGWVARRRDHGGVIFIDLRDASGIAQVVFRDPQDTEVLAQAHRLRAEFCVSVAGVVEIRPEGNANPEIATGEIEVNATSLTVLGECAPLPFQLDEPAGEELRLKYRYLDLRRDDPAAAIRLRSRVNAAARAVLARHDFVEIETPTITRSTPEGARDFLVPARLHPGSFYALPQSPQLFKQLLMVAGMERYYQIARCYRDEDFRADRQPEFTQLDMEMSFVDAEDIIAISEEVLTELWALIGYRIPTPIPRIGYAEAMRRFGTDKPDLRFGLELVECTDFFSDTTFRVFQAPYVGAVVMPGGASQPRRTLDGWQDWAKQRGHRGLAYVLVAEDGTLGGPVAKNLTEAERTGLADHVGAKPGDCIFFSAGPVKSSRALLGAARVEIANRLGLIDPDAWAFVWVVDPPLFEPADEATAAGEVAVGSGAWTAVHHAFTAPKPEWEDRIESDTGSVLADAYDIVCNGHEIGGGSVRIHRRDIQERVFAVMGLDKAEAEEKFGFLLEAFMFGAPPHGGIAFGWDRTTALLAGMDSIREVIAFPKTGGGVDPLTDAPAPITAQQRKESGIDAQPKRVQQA

[4] = molecular target: Sialic acid-binding Ig-like lectin 9 (Homo sapiens) (UniProt Q9Y336); assay: Hs-Siglec9 ALPHAscreen SOP 20170721; details: 10 µM
Sequence of Sialic acid-binding Ig-like lectin 9 (Homo sapiens) (Q9Y336 whole entry): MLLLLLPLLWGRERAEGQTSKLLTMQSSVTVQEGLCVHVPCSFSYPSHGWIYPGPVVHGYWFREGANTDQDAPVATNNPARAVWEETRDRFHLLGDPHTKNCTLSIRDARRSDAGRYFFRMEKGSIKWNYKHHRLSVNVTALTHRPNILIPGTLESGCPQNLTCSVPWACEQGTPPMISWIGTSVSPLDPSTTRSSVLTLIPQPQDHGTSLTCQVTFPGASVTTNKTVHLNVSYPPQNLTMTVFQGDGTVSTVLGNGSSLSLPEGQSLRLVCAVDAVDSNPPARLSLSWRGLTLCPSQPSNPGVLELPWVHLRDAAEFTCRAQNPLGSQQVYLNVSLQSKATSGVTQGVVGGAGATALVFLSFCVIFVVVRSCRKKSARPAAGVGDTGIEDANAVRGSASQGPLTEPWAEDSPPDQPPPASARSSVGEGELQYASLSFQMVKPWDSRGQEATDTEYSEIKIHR

Trypanosoma cruzi = assay: Trypanosoma cruzi phosphomannomutase and mannose-1-phosphate guanylyltransferase assay; type: functional; details: 10 µM
[5] = molecular target: T3, Arginase-2, mitochondrial (Homo sapiens) (UniProt P78540); assay: in vitro enzyme assay to detect the production of urea directly proportional to the activity of Arginase II; type: functional; details: 33.3 µM; further: in the data most compounds retested in dose-response had high values
T3 sequence (whole entry): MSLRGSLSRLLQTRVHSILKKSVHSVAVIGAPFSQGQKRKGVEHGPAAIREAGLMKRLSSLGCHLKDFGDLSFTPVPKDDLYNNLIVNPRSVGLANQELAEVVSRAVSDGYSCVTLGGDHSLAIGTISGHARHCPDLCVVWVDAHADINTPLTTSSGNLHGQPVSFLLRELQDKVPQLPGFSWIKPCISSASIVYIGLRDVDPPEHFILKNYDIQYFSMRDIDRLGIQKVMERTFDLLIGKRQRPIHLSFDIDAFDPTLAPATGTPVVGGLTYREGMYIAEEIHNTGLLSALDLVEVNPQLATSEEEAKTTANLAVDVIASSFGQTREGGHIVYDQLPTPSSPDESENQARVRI

[6] = molecular target: T4, Proteasome subunit beta (Trypanosoma cruzi) (UniProt O96673); assay: Trypanosoma cruzi proteasome chymotrypsin-like activity (TcProtChymo) assay.; further: in the data most compounds retested in dose-response had high values; type: functional; details: 9.37 µM
T4 sequence (whole entry): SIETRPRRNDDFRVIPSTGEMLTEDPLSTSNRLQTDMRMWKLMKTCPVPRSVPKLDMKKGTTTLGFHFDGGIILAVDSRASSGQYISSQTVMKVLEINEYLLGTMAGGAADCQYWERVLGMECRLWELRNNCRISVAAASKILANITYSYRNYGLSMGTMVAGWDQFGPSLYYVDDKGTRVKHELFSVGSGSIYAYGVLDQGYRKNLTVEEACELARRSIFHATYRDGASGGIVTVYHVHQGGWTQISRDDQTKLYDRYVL

Homo sapiens = species: Homo sapiens; assay: To identify inhibition of the IFN signalling (Jak-Stat) pathway via expression of an eGFP reporter gene under the control of an IFN-stimulated response element (ISRE) containing MxA promoter.; type: functional; details: 30 µM
[7] = molecular target: Shiga toxin 2 (Escherichia coli O157:H7) (UniProt P09385+P09386); assay: E. coli 0.157:H7 Shiga Toxin SOP - stx2 screening assay; type: functional; details: 30 µM
[8] = molecular target: T5, Tyrosyl-tRNA synthetase, putative (Trypanosoma cruzi (strain CL Brener)) (UniProt Q4DSP6); assay: Trypanosoma cruzi tyrosyl tRNA synthetase (TcYRS) _High Tyrosine SOP; type: functional; details: 30 µM; further: in the data most compounds retested in dose-response had high values
T5 sequence (whole entry): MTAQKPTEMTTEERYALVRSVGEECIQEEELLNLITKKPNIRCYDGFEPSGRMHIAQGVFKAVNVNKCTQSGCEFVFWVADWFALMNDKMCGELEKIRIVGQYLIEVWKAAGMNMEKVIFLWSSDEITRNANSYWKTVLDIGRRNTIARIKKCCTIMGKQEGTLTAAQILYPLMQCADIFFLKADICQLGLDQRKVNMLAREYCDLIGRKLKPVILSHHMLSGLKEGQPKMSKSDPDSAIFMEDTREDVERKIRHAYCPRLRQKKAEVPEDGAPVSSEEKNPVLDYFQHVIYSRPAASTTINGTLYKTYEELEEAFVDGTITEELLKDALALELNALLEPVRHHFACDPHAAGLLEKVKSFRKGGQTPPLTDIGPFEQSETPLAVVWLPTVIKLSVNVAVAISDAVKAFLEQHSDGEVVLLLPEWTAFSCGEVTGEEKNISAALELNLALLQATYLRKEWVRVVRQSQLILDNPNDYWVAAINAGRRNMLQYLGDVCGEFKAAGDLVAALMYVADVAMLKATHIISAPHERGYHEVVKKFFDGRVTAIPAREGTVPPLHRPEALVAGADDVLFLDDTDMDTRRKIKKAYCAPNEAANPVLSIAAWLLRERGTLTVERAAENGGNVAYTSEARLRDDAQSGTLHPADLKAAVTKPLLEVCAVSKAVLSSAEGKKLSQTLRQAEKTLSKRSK

[9] = molecular target: T5, Tyrosyl-tRNA synthetase, putative (Trypanosoma cruzi (strain CL Brener)); assay: Trypanosoma cruzi tyrosyl tRNA synthetase (TcYRS) SOP; type: functional; details: 30 µM
[10] = molecular target: Chromo domain-containing protein 1 (Saccharomyces cerevisiae (strain ATCC 204508 / S288c) (Baker's yeast)) (UniProt P32657); assay: ScCHD-1 Enzyme Inhibition Assay; type: functional; details: 30 µM; further: in the data most compounds retested in dose-response had high values
Sequence of Chromo domain-containing protein 1 (Saccharomyces cerevisiae (strain ATCC 204508 / S288c) (Baker's yeast)) (P32657 whole entry, the tested form may be a part): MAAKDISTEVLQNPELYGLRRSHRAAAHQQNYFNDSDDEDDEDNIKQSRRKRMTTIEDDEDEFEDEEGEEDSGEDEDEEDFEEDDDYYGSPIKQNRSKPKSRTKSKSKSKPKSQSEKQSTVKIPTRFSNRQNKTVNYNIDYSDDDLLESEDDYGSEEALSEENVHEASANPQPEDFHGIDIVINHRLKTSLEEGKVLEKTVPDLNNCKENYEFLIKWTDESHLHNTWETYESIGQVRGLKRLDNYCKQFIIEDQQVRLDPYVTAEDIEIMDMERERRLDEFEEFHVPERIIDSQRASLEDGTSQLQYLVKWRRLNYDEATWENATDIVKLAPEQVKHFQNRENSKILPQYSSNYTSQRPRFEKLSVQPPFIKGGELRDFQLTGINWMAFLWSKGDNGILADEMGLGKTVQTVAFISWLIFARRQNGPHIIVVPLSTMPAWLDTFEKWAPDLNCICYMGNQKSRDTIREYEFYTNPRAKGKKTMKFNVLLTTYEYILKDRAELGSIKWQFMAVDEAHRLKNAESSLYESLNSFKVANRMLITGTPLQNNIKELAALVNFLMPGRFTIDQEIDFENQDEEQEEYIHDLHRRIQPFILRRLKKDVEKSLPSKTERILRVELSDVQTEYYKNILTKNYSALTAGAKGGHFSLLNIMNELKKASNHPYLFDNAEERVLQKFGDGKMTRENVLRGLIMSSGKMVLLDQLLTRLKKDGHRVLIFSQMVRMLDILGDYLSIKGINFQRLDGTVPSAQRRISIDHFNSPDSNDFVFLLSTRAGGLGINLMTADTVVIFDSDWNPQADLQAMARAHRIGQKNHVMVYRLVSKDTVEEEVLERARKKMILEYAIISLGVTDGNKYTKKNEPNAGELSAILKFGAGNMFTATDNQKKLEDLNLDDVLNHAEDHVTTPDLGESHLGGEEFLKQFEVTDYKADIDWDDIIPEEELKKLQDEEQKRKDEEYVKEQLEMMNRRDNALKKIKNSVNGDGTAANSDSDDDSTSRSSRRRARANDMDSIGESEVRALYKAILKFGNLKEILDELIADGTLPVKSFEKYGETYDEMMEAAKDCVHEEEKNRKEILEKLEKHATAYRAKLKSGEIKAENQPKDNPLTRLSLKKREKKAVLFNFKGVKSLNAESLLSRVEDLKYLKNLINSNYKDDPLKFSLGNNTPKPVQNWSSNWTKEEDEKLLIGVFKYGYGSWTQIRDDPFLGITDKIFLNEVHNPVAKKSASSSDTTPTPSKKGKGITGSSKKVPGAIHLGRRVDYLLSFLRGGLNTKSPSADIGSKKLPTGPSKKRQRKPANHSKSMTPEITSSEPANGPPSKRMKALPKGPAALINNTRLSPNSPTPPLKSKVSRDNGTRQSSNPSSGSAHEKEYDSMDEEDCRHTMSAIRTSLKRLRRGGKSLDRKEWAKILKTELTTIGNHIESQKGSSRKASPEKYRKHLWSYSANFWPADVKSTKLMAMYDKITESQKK

Sequence of Protein translocase subunit SecA (Escherichia coli (strain K12)) (P10408 whole entry): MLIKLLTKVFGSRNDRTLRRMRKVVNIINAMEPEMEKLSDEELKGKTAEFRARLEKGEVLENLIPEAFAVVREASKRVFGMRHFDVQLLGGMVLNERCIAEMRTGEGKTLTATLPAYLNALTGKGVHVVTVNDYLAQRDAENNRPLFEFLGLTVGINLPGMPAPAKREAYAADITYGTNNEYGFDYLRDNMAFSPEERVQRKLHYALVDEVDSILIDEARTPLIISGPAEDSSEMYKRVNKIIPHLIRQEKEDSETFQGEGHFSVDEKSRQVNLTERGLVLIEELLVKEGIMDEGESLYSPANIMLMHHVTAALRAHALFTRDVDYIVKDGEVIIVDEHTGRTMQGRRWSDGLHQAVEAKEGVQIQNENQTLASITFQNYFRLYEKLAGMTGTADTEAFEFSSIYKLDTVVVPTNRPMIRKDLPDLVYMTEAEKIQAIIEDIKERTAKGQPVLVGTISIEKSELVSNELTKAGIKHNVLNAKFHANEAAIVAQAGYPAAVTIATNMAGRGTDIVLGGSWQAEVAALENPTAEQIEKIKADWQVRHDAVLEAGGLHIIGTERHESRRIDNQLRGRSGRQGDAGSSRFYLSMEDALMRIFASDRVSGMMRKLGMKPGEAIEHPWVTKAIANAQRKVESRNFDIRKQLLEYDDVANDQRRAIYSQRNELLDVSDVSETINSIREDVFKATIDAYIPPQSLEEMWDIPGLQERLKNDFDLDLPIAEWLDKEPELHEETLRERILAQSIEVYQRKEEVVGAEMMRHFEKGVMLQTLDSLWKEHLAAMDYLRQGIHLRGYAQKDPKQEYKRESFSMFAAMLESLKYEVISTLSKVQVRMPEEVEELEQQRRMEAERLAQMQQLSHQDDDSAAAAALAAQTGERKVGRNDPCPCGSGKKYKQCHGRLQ

SMILES	Percent Effect [1] [%]	Percent Effect [2] [%]	Percent Effect [3] [%]	Percent Effect [4] [%]	Percent Effect (Trypanosoma cruzi) [%]	Percent Effect [5] [%]	Percent Effect [6] [%]	Percent Effect (Homo sapiens) [%]	Percent Effect [7] [%]	Percent Effect [8] [%]	Percent Effect [9] [%]	Percent Effect [10] [%]
Cc1noc(C)c1CN1CCO[C@H]2CN(CC3CC3)C[C@H]21	-4.84	11.7	-1.48	9.57	4.58	3.24	18.4	2.94	-2.75	8.95	20.5	12.9
CCc1noc(C(C)N2CCNCC2)n1 (stereo not given)	-5.07	5.33	-11.9	0.232	-0.602	-2.22	13.3	-0.55	6.76	2.63	2.56	-9.82
CCc1nc(CN2CCN(C(=O)Cc3c(C)noc3C)CC2)cs1	-0.475	12.8	-3.43	-11.1	2.72	2.87	6.06	10.4	-8.34	6.22	13.2	-5.04
NCC1[C@H]2CN(CCc3ccccc3)C[C@@H]12 (stereo not given in full)	-7.01	14.3	2.14	-1.73	-4.5	-1.37	11.1	15.4	-0.684	6.76	0	-10.2
NC(=O)CN1CCCN(C(=O)Cc2ccc3ccccc3c2)CC1	-7.48	0	2.66	1.74	-13.2	-6.21	0.594	24.3	-25.4	-0.526	-5.13	-8.56
